Screening results (PubChem)
The list is not random: actives were taken first. Their share in the collection is about 1.6%.
CCHF vOTU inh-1 – blocks the CCHF virus ovarian tumor domain protease | CCHFV vOTU protease, Pep-AMC fluorescence | inhibition, % at 11.5 µM | 370,000 tested, 0.55% active | AID 651958; further: 0% = vehicle wells with enzyme and 100% = no enzyme wells
BJeLR viability – BJeLR cell viability loss; BJeLR (HRASV12) viability, CellTiter-Glo ATP luminescence, 48 h; inhibition, % (test concentration not listed); 300,000 tested, 0.17% active; AID 1554; in the data active means inhibition above about 50%
RN4220 kill – kills Staphylococcus aureus RN4220. S. aureus RN4220 growth, OD600, 16 h. inhibition, % (test concentration not listed). 330,000 tested, 0.33% active; in the data active means inhibition above about 85%;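 further: plate controls were untreated cells for no effect and reference antibiotic for full effect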
Sa ugtP lethal – growth inhibition of S. aureus ugtP deletion strain. S. aureus RN4220 ugtP deletion, OD600 growth, 16 h. growth inhibition, % (test concentration not listed). 330,000 tested, 0.54% active. AID 1259309; in the data active means growth inhibition above about 68%;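 further: plate controls were untreated wells for no effect and antibiotic for full effect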
PfHsp40 rescue – compounds rescuing yeast from Plasmodium falciparum HSP40 toxicity; S. cerevisiae expressing PfHsp40, growth rescue, ATP luminescence; 340,000 tested, 0.68% active; growth rescue, % at 12.5 µM; in the data active means growth rescue above about 28%, passing the limit was not always enough;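 further: yeast W303a lacking pdr1 and pdr3 grown in galactose medium; growth measured after three days at 30 °C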
CCHF vOTU inh-2 – CCHFV vOTU protease inhibition, confirmation; shares compounds with CCHF vOTU inh-1; Recombinant CCHFV vOTU, Pep-AMC fluorescence; inhibition, % at 11.5 µM; 1,900 tested, 17% active
Active calls of the source: *; . = no result shown. Unless noted, no stated cut-off is given here; in the data, active means inhibition above about 30%; inactive means the rest.

SMILES	CCHF vOTU inh-1	BJeLR viability	RN4220 kill	Sa ugtP lethal	PfHsp40 rescue	CCHF vOTU inh-2
O=C(CCCCCNC(=O)c1ccccc1)NN=Cc1ccc(F)cc1	.	.	-2	7	.	.
Cc1cccc2cc(C=NNC(=O)c3ccncc3)c(Cl)nc12	.	.	-2	7	.	.
C=CCn1c(NS(=O)(=O)c2ccccc2)c(S(=O)(=O)c2ccc(C)cc2)c2nc3ccccc3nc21	33*	5	10	-4	-1	-14
COc1ccc(Nc2c3c(nc4ccccc24)CCCC3)cc1OC	0	2	4	-2	1	.
COc1ccccc1C(NC(C)=O)c1cc(Cl)c2cccnc2c1O (stereo not drawn)	-11	34	3	-13	-1	.
Cc1ccc2c(c1)C(=O)C(=O)N2c1ccc(C(F)(F)F)cc1	30*	.	3	-4	-1	-9
CC1(C)OC(=O)C(=NNc2ccccc2[N+](=O)[O-])C(=O)O1	30*	5	4	12	-1	-2
Oc1c(CN2CCCCC2)ccc2cccnc12	31*	.	2	3	47*	-19
CCOC(=O)C(=NNc1cc(Cl)ccc1Cl)N1CCOCC1	.	.	-2	-16	.	.
C=CCn1c(COc2ccccc2)nnc1SCC(=O)c1ccc(OC)cc1	11	.	.	.	.	.
COC(=O)CC1OCC=C2CN3CCC45C6=CC(=O)C(=O)C([N+](=O)[O-])=C6NC4C1C2CC35 (stereo not drawn)	64*	.	.	.	.	23
COc1cccc(Oc2nc(-c3ccccc3O)nc3ccccc23)c1	-3	4	-4	-2	0	.
CC(C)(C)OC(=O)N(Cc1ccccc1)Cc1cccc(OCc2cccc(NC(=O)C3CC3)c2)c1	32*	.	.	.	1	-11
O=C(NN=Cc1ccc(N2CCOCC2)cc1)c1ccccn1	.	.	2	-3	.	.
COc1ccccc1Oc1ccc(NC=CC(=O)C(C)(C)C)cc1	.	.	6	-3	.	.
CCOC(=O)C(=O)NN=C(c1ccccc1)c1ccc(OC)cc1	.	.	2	3	.	.
COC(=O)NN=Cc1ccc([N+](=O)[O-])s1	.	.	20	14	.	.
O=C1c2cccc3cc([N+](=O)[O-])cc(c23)C(=O)N1N=Cc1ccc(O)cc1O	.	.	-1	1	.	.
O=C(NCc1ccccc1)c1ccc2nc(-c3ccco3)c(-c3ccco3)nc2c1	49*	-3	17	-8	-1	-1
CN(C)c1ccc(C=c2c3cc(O)ccc3n3c2cc(-c2ccccc2)[n+]3C)cc1	47*	.	.	.	295*	41*
COc1ccccc1/C=C/C=N/NC(=O)c1cnccn1	30*	8	.	.	0	-3
O=C(O)CN1C(=O)/C(=C\c2ccccc2OCc2ccc(F)cc2)SC1=S	35*	7	9	-18	8	7
O=C(NCc1ccco1)c1ccccc1Nc1ccc(F)cc1	31*	.	-1	-6	1	-5
CSc1nc(-c2ccco2)nn1S(C)(=O)=O	36*	-10	0	1	0	28
COC(=O)C1=C(c2cccc(OCc3ccccc3)c2)CC2CCC1N2C(=O)NCc1ccccc1 (stereo not drawn)	.	.	-3	4	.	.
SMILES	CCHF vOTU inh-1	BJeLR viability	RN4220 kill	Sa ugtP lethal	PfHsp40 rescue	CCHF vOTU inh-2
CN(C)c1ccc(N/C=C/C(=O)C(C)(C)C)cc1	59*	2	4	12	1	11
COCCNC(=O)C(=O)NN=Cc1cccs1	.	.	3	4	.	.
CN(Cc1ccco1)C(=O)c1cccc(S(=O)(=O)N2CCN(Cc3ccccc3)CC2)c1	34*	.	.	.	.	-17
COC(=O)C1(C(=O)OC)C[C@H](/C=C/c2ccccc2)N(Cc2ccccc2OC)[C@@H]1c1ccc(F)cc1	31*	.	.	.	.	-6
CCOC(=O)C1C2COc3ccc(Br)cc3C2N2C(=O)N(c3ccc(Cl)cc3)C(=O)[C@@]12C (stereo partly drawn)	.	.	-1	-38	.	.
NC(=O)C1C(=O)c2ccccc2C1(C[N+](=O)[O-])c1ccccc1 (stereo not drawn)	46*	.	0	-5	-1	-1
C=CCC[C@H](Cc1ccc(F)cc1)C(=O)OC[C@@H](Cc1c[nH]c2ccccc12)NC(=O)[C@@H](CC=C)CC(=O)N(CCO)Cc1ccccc1	32*	.	.	.	0	8
CC(C)CCNC(=O)c1c(N)n(Cc2ccc3c(c2)OCO3)c2nc3ccccc3nc12	54*	-12	1	15	0	-14
O=C(NCCCn1ccnc1)c1ccc(S(=O)(=O)N2CCCCCC2)cc1	9	4	3	1	0	.
C#Cc1ccc(C2C=C(C(=O)N3CCN(Cc4ccccc4)CC3)OC(OCC)C2CCCO)cc1 (stereo not drawn)	.	.	7	4	.	.
CC(C)c1ccc(C=NNC(=O)c2ccc(Cn3cccn3)o2)cc1	.	.	-3	3	.	.
CC(/C=C1\SC(=S)N(c2ccc(C(=O)O)cc2)C1=O)=C\c1ccccc1	30*	-1	.	.	0	4
CCOC(=O)C1CCN(C(=O)c2c(C)oc3c2C(=O)c2ccccc2C3=O)CC1	61*	6	20	20	2	46*
COc1ccc(C=NNC(C)(C)C)c(OC)c1	.	.	3	38	.	.
O=C1C(C=Nc2ccccc2O)=C(O)c2ccccc21	0	-5	12	-10	-1	.
CCOc1cc(C=NNC(=O)COc2nc(C)cc(COC)c2C#N)ccc1O	.	.	2	-2	.	.
CC(C)C(N)c1csc(Nc2ccc(C(=O)c3ccccc3)cc2)n1 (stereo not drawn)	37*	.	.	.	.	-12
O=C(NN=Cc1ccsc1)c1ccc2ccccc2n1	.	.	1	-4	.	.
COC(=O)CC=CC(C)C(C=NOCC1OC(c2ccccc2)C=CC1Oc1ccc(OC)cc1)OC (stereo not drawn)	.	.	2	2	.	.
COc1ccc(CCNC(=O)CSCc2ccc(Cl)cc2)cc1OC	-9	7	6	4	2	.
O=C1C(Nc2ccccc2)=C(N2CCCCC2)C(=O)c2ccccc21	101*	5	16	5	0	87*
COc1ccc(CC(N)=NOC(=O)c2ccc(Cl)cc2)cc1	.	.	5	-2	.	.
NC(=O)C1(N2CCCCC2)CCN(C2CC(=O)NC2=O)CC1 (stereo not drawn)	31*	-8	6	0	-2	-6
CC(C)c1ccc(NC(=O)C(c2ccc3c(c2)OCO3)N2CCCCC2)cc1 (stereo not drawn)	20	3	-1	10	1	.
Cc1ccc(F)cc1-c1cc(C(=O)NCc2cc(C(F)(F)F)cc(C(F)(F)F)c2)[nH]n1	30*	.	.	.	.	5
